Results published in PubChem BioAssay.
The source made the active and inactive calls.

Columns and labels:
[1] = small molecules captured by biotinylated probe aFSTL3 – biochemical, small-molecule microarray, fluorescence 635/667, stem cell growth factor project, primary screen (AID 1064); details: higher = more signal;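 further: measures binding of the biotinylated anti-FSTL3 antibody to printed compounds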
[2] = binders from COS7 lysate, DM2A8 probe, primary screen, torsin A project, cell lysate, small-molecule microarray, fluorescence 635/667 (AID 1065); details: higher = more signal, COS7 lysate expressing mutant human TOR1A
[3] = small molecules captured by biotinylated probe aFGF2 – biochemical, small-molecule microarray, fluorescence 635/667, stem cell growth factor project, primary screen (AID 1067); details: higher = more signal;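 further: measures binding of biotinylated aFGF2 protein to printed compounds on slides; z-score merges feature fluorescence and signal-to-noise across triplicate slides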
[4] = small molecules captured by biotinylated probe aFGF10 – biochemical, small-molecule microarray, fluorescence 635/667, stem cell growth factor project, primary screen (AID 1071); details: higher = more signal;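 further: score merges 667 nm spot intensity and signal to noise from triplicate slides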
[5] = biological target: Neurogenic locus notch homolog protein 2 (Homo sapiens) (UniProt Q04721); assay: small molecules binding Notch2 protein – biochemical, small-molecule microarray, 635 nm fluorescence, stem cell growth factors, primary screen (AID 1073); details: higher = more signal
Chain of Neurogenic locus notch homolog protein 2 (Homo sapiens) (Q04721 whole entry, looked up, canonical isoform): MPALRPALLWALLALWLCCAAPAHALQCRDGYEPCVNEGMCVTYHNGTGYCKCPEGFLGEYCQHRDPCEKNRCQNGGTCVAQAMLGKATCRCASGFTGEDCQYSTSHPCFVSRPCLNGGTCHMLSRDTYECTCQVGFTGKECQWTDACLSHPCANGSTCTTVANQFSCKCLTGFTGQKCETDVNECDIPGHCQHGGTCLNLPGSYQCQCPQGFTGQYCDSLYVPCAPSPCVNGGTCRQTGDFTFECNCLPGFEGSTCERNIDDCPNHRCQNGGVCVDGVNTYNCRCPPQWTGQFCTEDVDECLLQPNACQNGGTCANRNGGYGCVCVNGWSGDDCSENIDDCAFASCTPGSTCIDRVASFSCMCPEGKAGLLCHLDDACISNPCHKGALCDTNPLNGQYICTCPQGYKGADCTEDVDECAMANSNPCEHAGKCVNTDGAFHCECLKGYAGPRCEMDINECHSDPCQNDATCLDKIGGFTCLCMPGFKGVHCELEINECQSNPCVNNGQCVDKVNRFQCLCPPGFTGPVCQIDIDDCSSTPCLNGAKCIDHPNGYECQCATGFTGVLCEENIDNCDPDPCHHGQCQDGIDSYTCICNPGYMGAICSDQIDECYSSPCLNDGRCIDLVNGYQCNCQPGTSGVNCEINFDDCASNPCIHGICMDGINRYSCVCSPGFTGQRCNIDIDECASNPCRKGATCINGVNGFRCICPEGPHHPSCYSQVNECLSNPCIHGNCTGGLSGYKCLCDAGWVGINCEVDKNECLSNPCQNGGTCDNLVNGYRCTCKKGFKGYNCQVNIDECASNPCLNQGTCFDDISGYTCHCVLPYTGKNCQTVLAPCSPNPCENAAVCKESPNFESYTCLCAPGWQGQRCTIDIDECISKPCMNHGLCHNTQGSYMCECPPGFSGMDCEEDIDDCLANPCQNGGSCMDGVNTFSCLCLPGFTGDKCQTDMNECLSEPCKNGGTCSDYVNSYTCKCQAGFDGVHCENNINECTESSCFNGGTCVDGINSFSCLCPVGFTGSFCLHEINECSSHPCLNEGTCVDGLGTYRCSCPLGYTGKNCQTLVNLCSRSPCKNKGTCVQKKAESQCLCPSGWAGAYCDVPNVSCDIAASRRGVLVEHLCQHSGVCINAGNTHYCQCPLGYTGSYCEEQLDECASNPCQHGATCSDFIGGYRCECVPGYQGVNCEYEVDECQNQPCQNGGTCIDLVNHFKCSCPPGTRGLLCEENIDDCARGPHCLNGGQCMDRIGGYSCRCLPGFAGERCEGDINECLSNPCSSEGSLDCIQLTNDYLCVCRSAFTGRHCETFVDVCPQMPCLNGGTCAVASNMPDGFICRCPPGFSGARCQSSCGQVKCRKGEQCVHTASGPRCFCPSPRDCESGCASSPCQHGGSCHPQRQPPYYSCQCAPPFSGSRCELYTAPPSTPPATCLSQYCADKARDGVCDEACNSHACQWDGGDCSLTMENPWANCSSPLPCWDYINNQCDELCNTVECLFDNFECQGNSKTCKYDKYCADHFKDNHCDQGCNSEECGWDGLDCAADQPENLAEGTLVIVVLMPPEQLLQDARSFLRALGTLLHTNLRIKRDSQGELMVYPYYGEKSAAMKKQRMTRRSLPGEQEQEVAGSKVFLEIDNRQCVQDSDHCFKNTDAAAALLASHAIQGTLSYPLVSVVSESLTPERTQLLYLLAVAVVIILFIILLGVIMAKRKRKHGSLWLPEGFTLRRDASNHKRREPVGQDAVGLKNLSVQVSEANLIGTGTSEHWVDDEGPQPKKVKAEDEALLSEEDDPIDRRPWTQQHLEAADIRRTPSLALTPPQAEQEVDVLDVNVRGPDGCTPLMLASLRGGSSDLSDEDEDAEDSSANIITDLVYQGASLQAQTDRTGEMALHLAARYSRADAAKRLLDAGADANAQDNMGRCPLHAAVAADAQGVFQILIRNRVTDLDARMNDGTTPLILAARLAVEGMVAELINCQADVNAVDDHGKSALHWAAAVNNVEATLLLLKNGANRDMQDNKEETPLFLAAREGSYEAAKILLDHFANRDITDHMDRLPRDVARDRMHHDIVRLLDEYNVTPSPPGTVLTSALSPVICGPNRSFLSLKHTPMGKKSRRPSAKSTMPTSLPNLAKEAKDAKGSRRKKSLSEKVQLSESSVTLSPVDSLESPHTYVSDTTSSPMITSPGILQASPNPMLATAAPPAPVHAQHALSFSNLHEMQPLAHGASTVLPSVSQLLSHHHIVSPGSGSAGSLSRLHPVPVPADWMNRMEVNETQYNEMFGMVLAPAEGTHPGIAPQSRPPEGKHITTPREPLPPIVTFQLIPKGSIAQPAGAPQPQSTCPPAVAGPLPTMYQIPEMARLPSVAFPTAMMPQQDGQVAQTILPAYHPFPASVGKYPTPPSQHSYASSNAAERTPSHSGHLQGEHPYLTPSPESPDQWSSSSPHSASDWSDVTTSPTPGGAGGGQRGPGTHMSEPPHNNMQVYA

[6] = biological target: Pro-neuregulin-1, membrane-bound isoform (Homo sapiens) (UniProt Q02297); assay: small molecules binding neuregulin-1 protein – biochemical, small-molecule microarray, fluorescence 635/667, psychiatric disease protein project, primary screen (AID 1075); details: NRG1 binding, 635 nm fluorescence, higher = more signal;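 further: score combines 667 nm spot fluorescence with signal to noise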
[7] = test system: Neuregulin-1 EGF-like domain; assay: small molecules binding NRG1 EGF domain – biochemical, small-molecule microarray, 635 nm fluorescence, primary screen (AID 1081); details: higher = more signal;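 further: binding of the protein to compounds printed on small-molecule microarray slides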
[8] = FRG1 expression reporter modulators in myotubes – cell-based, C2C12 myotubes, firefly/Renilla luciferase, luminescence, FRG1 inhibition for FSHD, primary screen (AID 1084); details: FRG1 promoter luciferase, higher = more signal, called active from +8 up or from −8 down
[9] = small molecules captured by biotinylated probe aFST – biochemical, small-molecule microarray, fluorescence 635/667, stem cell growth factor project, primary screen (AID 1086); details: higher = more signal;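 further: score merges 667 nm fluorescence with signal-to-noise of each printed compound spot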
[10] = binders of probe aHhip on microarray, primary screen, stem cell growth factor project, biochemical, small-molecule microarray, fluorescence 635/667 (AID 1087); details: higher = more signal;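 further: score merges spot fluorescence at 667nm with spot signal to noise ratio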
[11] = test system: PRMT1 (protein arginine N-methyltransferase 1); assay: small molecules binding arginine methyltransferase PRMT1 – biochemical, small-molecule microarray, 635 nm fluorescence, primary screen (AID 1088); details: higher = more signal;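 further: binding of Prmt1 protein to compounds spotted on small-molecule microarray slides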
[12] = growth effects on S. cerevisiae YJM789 – YJM789 clinical isolate, OD600, 24 h, basal, primary screen (AID 1089); details: higher = more signal, called active from +8 up or from −8 down;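 further: growth of clinical yeast isolate S. cerevisiae YJM 789 seeded 1000 cells per well; test concentration not given here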
[13] = S. pombe growth modifiers, basal conditions – strain 972, OD600, 24 h, no modulator, primary screen (AID 1090);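 further: basal condition with compound alone and no growth modifier present; test concentration not given here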; details: S. pombe 972 growth, higher = more signal, called active from +8 up or from −8 down
[14] = budding yeast growth modifiers under rapamycin – strain BY4716, OD600, 96 h, primary screen (AID 1091); further: test concentration not given here; details: S. cerevisiae BY4716 + rapamycin, higher = more signal, called active from +8 up or from −8 down
[15] = biological target: Torsin-1A-interacting protein 2 (Homo sapiens) (UniProt Q8NFQ8); assay: small molecules binding lysate-expressed LULL1 – cell lysate, human LULL1 lysate, 635/667 nm fluorescence, primary screen (AID 1092); details: small-molecule microarray, hLULL1 lysate binding, 635 nm fluorescence; higher = more signal;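 further: probe is lysate of COS7 cells overexpressing human LULL1; score merges per-feature 667 nm fluorescence with signal-to-noise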
[16] = optical density change of DRC41 E. coli – strain DRC41, OD650, 24 h, E. coli filamentation project, primary screen (AID 1093);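 further: MC1000 strain lacking acrAB efflux and sulA so SOS filamentation is blocked; test concentration not given here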; details: E. coli DRC41 growth, higher = more signal, called active from +8 up or from −8 down
[17] = probe aLefty2 binding to arrayed compounds – biochemical, biotinylated probe, 635/667 nm fluorescence, primary screen (AID 1094); details: small-molecule microarray, higher = more signal;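 further: score merges spot fluorescence near 667 nm with spot signal-to-noise ratio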
[18] = test system: Noggin (protein binding on small-molecule microarray); assay: small molecules binding Noggin protein – biochemical, 635/667 nm fluorescence, primary screen (AID 1095); details: 635 nm fluorescence, higher = more signal;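 further: score merges 667 nm feature fluorescence with signal to noise over triplicate slides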
[19] = biological target: Neurogenic locus notch homolog protein 3 (Homo sapiens) (UniProt Q9UM47); assay: small molecules binding NOTCH3 protein – biochemical, 635/667 nm fluorescence, primary screen (AID 1096); details: small-molecule microarray, 635 nm fluorescence, higher = more signal
Chain of Neurogenic locus notch homolog protein 3 (Homo sapiens) (Q9UM47 whole entry, looked up): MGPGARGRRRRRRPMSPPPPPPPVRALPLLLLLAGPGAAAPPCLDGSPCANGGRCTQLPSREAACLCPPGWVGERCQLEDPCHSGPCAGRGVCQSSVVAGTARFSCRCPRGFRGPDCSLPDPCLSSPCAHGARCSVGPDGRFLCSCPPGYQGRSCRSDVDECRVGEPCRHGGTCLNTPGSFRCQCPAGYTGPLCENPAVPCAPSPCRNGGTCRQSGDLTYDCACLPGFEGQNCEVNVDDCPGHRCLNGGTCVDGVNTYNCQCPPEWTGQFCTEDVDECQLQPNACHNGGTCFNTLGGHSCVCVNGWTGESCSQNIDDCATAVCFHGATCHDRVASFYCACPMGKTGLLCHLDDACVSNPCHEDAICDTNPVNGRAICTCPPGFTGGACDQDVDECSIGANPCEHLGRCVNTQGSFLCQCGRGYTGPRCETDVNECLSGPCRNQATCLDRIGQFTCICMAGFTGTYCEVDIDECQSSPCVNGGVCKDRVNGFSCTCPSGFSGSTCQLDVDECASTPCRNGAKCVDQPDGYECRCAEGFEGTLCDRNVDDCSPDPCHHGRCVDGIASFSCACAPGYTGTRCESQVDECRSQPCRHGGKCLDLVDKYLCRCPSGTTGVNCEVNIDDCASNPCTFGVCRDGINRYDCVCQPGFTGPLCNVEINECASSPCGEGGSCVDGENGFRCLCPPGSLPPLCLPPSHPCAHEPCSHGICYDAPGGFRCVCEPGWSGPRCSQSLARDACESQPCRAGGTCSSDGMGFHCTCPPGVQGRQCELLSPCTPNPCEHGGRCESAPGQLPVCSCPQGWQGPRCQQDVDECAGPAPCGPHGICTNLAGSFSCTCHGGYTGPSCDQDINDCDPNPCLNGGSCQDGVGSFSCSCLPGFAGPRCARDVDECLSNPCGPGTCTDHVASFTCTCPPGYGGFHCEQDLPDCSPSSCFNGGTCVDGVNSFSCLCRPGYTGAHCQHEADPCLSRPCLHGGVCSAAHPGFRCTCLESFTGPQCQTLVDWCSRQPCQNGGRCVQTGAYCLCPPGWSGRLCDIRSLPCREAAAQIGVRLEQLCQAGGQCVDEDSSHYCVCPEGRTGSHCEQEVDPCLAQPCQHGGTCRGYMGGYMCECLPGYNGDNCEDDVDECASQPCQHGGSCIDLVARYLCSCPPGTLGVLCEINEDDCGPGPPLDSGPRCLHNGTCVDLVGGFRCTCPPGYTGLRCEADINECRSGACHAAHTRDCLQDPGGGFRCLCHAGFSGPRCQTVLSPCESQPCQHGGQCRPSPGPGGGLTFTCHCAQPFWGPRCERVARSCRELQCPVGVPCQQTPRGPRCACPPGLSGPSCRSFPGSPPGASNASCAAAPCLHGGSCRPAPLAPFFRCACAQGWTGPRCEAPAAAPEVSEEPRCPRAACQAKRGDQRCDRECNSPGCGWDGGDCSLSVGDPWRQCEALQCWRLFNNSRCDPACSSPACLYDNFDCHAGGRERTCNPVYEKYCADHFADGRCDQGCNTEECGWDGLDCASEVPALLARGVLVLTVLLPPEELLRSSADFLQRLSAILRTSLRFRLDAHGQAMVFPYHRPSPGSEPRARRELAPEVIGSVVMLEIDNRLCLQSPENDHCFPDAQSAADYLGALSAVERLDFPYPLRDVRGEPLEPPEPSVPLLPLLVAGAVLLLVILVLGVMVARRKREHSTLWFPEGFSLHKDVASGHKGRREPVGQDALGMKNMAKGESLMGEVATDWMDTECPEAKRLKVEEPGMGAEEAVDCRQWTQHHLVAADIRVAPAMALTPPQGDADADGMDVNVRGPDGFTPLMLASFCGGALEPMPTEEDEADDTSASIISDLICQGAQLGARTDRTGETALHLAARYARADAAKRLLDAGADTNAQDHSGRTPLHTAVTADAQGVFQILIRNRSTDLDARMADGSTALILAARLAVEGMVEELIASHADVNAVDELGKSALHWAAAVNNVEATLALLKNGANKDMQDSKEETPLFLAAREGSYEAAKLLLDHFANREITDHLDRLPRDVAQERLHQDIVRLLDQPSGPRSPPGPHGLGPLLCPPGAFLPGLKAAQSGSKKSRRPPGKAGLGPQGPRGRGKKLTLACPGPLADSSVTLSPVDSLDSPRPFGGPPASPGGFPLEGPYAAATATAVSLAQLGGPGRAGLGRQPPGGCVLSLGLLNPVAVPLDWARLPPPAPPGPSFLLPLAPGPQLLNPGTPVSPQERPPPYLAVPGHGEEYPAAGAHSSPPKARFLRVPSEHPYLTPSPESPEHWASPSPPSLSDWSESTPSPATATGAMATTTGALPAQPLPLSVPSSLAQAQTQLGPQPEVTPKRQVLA

[20] = probe aEGFR binding to arrayed compounds – biochemical, biotinylated probe, 635/667 nm fluorescence, primary screen (AID 1097); details: small-molecule microarray, higher = more signal;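 further: probe is a biotinylated anti-EGFR antibody binding compounds printed on slides; score combines fluorescence near 667 nm and signal to noise of each spot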

Structure (SMILES)	composite z-score [1]	composite z-score [2]	composite z-score [3]	composite z-score [4]	composite z-score [5]	composite z-score [6]	composite z-score [7]	z-score [8]	composite z-score [9]	composite z-score [10]	composite z-score [11]	z-score [12]	z-score [13]	z-score [14]	composite z-score [15]	z-score [16]	composite z-score [17]	composite z-score [18]	composite z-score [19]	composite z-score [20]
O=C1O[C@@H](c2ccccc2)[C@@H](c2ccccc2)N2[C@@H](c3ccc(O)cc3)[C@]3(C(=O)Nc4ccc(C#CCCO)cc43)[C@@H](C(=O)N3CCCCCCC3)[C@H]12	2.71	1.72	0.442	0.888	0.347	1.62	1.25	-1.61 (inactive)	2.57	1.64	1.55	0.36 (inactive)	0.67 (inactive)	1.51 (inactive)	3.5	-0.306 (inactive)	1.26	1.48	0.939	0.079
C=CCNC(=O)[C@H]1[C@@H]2C(=O)O[C@@H](c3ccccc3)[C@@H](c3ccccc3)N2[C@@H](c2ccc(OCCO)cc2)[C@]12C(=O)N(C(=O)OCCOC)c1ccc(C#CC3(O)CCCCCC3)cc12	-0.0322	1.14	-0.0627	0.527	1.03	0.764	1.31	-0.313 (inactive)	0.422	0.113	1.54	1.95 (inactive)	0.97 (inactive)	6.64 (inactive)	2.42	1.08 (inactive)	-0.0319	1.6	1.04	0.122
COc1ccc([Si](C)(C)[C@@H]2[C@@H](CCO)O[C@]3(C(=O)N(Cc4ccccc4)c4ccc(N(C=O)c5ccccc5)cc43)[C@H]2C)cc1	-0.106	0.255	-0.133	0.465	0.154	0.359	0.979	-2.04 (inactive)	-0.176	-0.236	1.28	0.697 (inactive)	1.56 (inactive)	7.37 (inactive)	1.33	0.329 (inactive)	-0.0479	0.0182	0.718	-0.189
COc1ccc(C#Cc2ccc3c(c2)[C@]2(C(=O)N3)[C@H](c3ccc(OCCO)cc3)N3[C@H](c4ccccc4)[C@H](c4ccccc4)OC(=O)[C@H]3[C@@H]2C(=O)Nc2nc3ccccc3s2)cc1	0.244	0.664	-0.0167	0.71	1.07	2.24	1.13	3.55 (inactive)	0.667	-0.181	1.54	2 (inactive)	0.831 (inactive)	1.44 (inactive)	3.02	2.4 (inactive)	0.135	0.57	1.12	0.238
CN(C)CCCC[C@@H]1NC(=O)[C@H]2C[C@@H](C(=O)NCCCCCNC(=O)CS)[C@@H](c3ccc(O)cc3)N2C1=O	0.594	-0.149	-0.203	-0.122	-1.21	0.356	-0.458	0.348 (inactive)	-0.576	-0.134	-0.97	0.428 (inactive)	-0.578 (inactive)	-0.52 (inactive)	0.134	0.702 (inactive)	0.0601	-0.673	-0.0464	-0.167
Cc1ccc(S[C@]2(C(=O)NCc3ccccc3)CC(=O)N(Cc3cc(C(F)(F)F)cc(C(F)(F)F)c3)[C@@H]2c2ccc(CO)cc2)cc1	-0.989	-0.779	-0.172	-0.596	-0.885	0.57	0.246	-0.588 (inactive)	-0.0847	-0.362	1.34	1.04 (inactive)	-0.27 (inactive)	0.521 (inactive)	1.94	-0.764 (inactive)	-0.225	0.0043	-0.132	-0.325
C=C(CCCC)C(=O)CC[C@@H](OC(=O)c1ccccc1-c1ccccc1C(=O)O)c1ccc(CO)o1	-0.241	-0.141	-0.0291	0.45	0.629	0.504	0.989	-0.161 (inactive)	0.137	0.192	1.56	-0.516 (inactive)	-0.0561 (inactive)	-0.667 (inactive)	0.779	0.122 (inactive)	0.0202	1.24	0.534	0.0068
CC(C)C[C@@H]1NC(=O)[C@@H]2C[C@H](C(=O)NCCCCN(C)C)[C@H](c3ccc(O)cc3)N2C1=O	0.493	-0.202	-0.167	-1.02	-1.32	-0.343	0.443	1.92 (inactive)	-0.819	-0.0296	0.577	-0.145 (inactive)	1.36 (inactive)	-0.367 (inactive)	0.218	-0.0929 (inactive)	0.0566	0.118	-0.531	-0.218
Cc1c(NC(=O)/C(C#N)=C/C=C/c2ccccc2)c(=O)n(-c2ccccc2)n1C	-0.438	-0.0022	-0.0035	0.286	0.654	0.757	0.825	4.07 (inactive)	0.003	0.237	0.311	0.243 (inactive)	-0.678 (inactive)	0.561 (inactive)	0.396	1.94 (inactive)	-0.31	0.244	0.478	-0.0293
CC(C)OC(=O)C1=CCC(c2cccc(Cl)c2)O1 (stereo not given)	-0.206	-0.125	-0.0717	-0.348	-1.12	0.754	1.06	-0.716 (inactive)	-0.332	-0.409	0.559	-3.2 (inactive)	-5.63 (inactive)	-1.11 (inactive)	3.3	1.09 (inactive)	-0.245	-0.523	-0.129	-0.306
